# POLK inh = qHTS for Inhibitors of Polymerase Kappa | DNA polymerase kappa (Homo sapiens), Q9UBT6 | purified Pol kappa, fluorescent DNA synthesis assay, 10 min | Potency, µM (doses to about 107 µM), actives largely listed as inhibitors | 0.53% of 400,000 active | AID 588579, 2011
#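 Inhibition of 10 nM Pol kappa is measured by a fluorescent read-out at 0 and 10 min following addition of 50 nM substrate (final), with a 15-min room-temperature compound preincubation.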
# FEN1 inhibitor = qHTS Assay for the Inhibitors of Human Flap endonuclease 1 (FEN1) | P39748 | Recombinant FEN1 flap cleavage, fluorescence, 15 min | Potency, µM (highest dose often 114 µM), usual class: inhibitors | 0.35% of 390,000 active; also: nearly all actives have a fitted effect of over 65% in size
#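 Potency values derive from four-parameter Hill fits of normalized qHTS data. The reaction used 10 nM FEN1 preincubated 15 min at room temperature with compound, then 50 nM DNA substrate, read at 0 and 15 min.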
# POLI inh = qHTS for Inhibitors of Polymerase Iota; DNA polymerase iota (Homo sapiens), Q9UNA4; 1% of 390,000 active; Pol iota fluorescent replication assay, 10 min; Potency, µM (series often up to 115 µM), usual class: inhibitors
#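 Pol iota at 10 nM preincubated 15 min with compounds at room temperature; reaction started with fluorescent substrate, 50 nM final. Fluorescence read kinetically at 0 and 10 min; buffer-only wells as negative control.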
# PI5P4Ka inh = qHTS for Inhibitors of phosphatidylinositol 5-phosphate 4-kinase (PI5P4K); Phosphatidylinositol 5-phosphate 4-kinase type-2 alpha (Homo sapiens), P48426; PI5P4Kalpha enzyme, ADP-Glo luminescence, 60 min; hits give low values; max response, %; 1.2% of 330,000 active; AID 652105, 2013; active = max response of -50% or lower; inconclusive = between -30% and -50%; inactive = -30% or higher; also: value at the top dose of about 77 µM
# Target sequence (P48426 whole entry, looked up): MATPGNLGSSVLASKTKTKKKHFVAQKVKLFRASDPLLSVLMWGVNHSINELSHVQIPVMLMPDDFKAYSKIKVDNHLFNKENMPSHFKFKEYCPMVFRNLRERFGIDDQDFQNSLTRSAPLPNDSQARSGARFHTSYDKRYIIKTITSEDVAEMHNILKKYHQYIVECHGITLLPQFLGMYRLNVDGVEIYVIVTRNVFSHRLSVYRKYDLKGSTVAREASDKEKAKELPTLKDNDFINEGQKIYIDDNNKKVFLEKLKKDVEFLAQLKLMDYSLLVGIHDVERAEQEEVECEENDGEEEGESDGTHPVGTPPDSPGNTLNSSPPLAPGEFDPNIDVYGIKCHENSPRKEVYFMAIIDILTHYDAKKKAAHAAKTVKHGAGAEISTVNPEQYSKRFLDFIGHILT
#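 qHTS, 1536-well: enzyme/substrate mix, compound by pin tool, 5 microM ATP final; RT 60 min; ADP-Glo reagents 1 (45 min) then 2 (30 min); luminescence.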
# Pol beta inh = qHTS Assay for Inhibitors of DNA Polymerase Beta; Pol beta primer extension/strand displacement, fluorescence kinetic; P06746; 1.3% of 340,000 active; Potency, µM (top dose mostly 114 µM), hits mostly inhibitors
#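 Pol beta (10 nM) was preincubated with compound for 15 min at room temperature. The reaction was then started with 50 nM substrate and read immediately and after a further 10 min at room temperature.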
# Pol eta inh = qHTS for Inhibitors of Polymerase Eta; recombinant Pol eta, fluorescent DNA replication assay; Potency, µM (top dose mostly 114 µM), usual class: inhibitors; 1.2% of 390,000 active; AID 588591, 2011
#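 Pol eta (10 nM) was preincubated with compounds for 15 min at room temperature, after which fluorescent replication substrate (50 nM final) was added to start the reaction. Fluorescence was read kinetically at 0 and 10 min.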
# Numbers stand for hits; i = inactive; ? = inconclusive; nt = no result shown; [ ] = another dose, or the depositor's remark. Rows were chosen to be rich in hits. Some 2.8% of all compounds tested hit in one or more screens of this group. Unless noted, calls follow the shape of the dose curve; as a rule, active = well fitted curve in the direction sought with a large enough effect; inconclusive = small, poorly fitted or top-dose-only effect, or another doubt; inactive = no such curve, though single readings can be large; an effect the other way counts as inactive or inconclusive.
SMILES,POLK inh,FEN1 inhibitor,POLI inh,PI5P4Ka inh,Pol beta inh,Pol eta inh
O=C1/C(=C\c2cccc(O)c2O)SC(=S)N1Cc1ccccc1,i,i,?,i,i,?
Cc1ccc(C(=O)OCc2nc3ccsc3c(=O)[nH]2)o1,i,i,?,i,nt,i
C[n+]1ccnc2cc(Cl)ccc21,i,?,?,nt,nt,nt
Cn1cccc1/C=C1/SC(=S)N(CC(=O)O)C1=O,i,i,?,i,?,i
C(=C/c1nccc2c1[nH]c1ccccc12)/c1ccc2c(c1)OCO2,i,45µM,i,i,?,i
CC(=O)N(/N=C1\Sc2ccccc2C1=O)c1cccc(C)c1,i,i,?,i,i,20µM
O=Nc1ccc2oc(=O)ccc2c1,i,nt,i,nt,i,?
C=C1c2cccc(O)c2C(O)=C2C(=O)[C@@]3(O)C(O)=C(C(N)=O)C(=O)[C@@H](N(C)C)[C@@H]3[C@@H](O)[C@H]12,1.8µM,nt,nt,nt,nt,nt
Cc1ccc(Cn2c(SCC(=O)NCc3ccco3)nc3ccsc3c2=O)cc1,i,i,100µM,nt,i,i
CCOC(=O)C(=O)NCc1ccc(/C=C2/N=C(C)C(C(=O)OCC)=C2O)o1,?,i,?,i,?,i
CCOc1ccc(OCCC(=O)NNC(=O)c2nn(C)c(=O)c3ccccc23)cc1,i,i,?,i,35µM,?
CCCCC1=CC2=C(c3ccco3)C(=O)C(C)(OC(=O)c3ccc(OC)cc3)C(=O)C2=CN1Cc1ccc(OC)cc1 (centres undefined),nt,nt,nt,nt,45µM,nt
O=C(NNc1cc(Br)c(O)c(Br)c1)c1ccccc1,?,?,22.4µM,-90.6,i,i
CC(=O)Nc1cccc(-c2cc(C)c3cc4c(cc3n2)OCO4)c1,i,?,?,i,40µM,i
OC(C1=C/C(=C\c2ccncc2)c2ccccc21)c1ccncc1 (centres undefined),i,i,i,nt,nt,nt
c1coc(-c2nc3cc4ccccc4cc3nc2-c2ccco2)c1,40µM,5.6µM,8.9µM,nt,nt,nt
CC[C@]12CCCN3CCc4c(n(c5ccccc45)C(=O)C1)[C@H]32,i[19.4 µM],nt,nt,nt,nt,nt
CC1(C)CC(NCCN2CCN(C3=CC(=C(C#N)C#N)CC(C)(C)C3)CC2)=CC(=C(C#N)C#N)C1,i,i,i,i,i,i
Cc1ccc(-c2cc(-c3ccccc3Cl)c(C#N)c(N)n2)o1,i,i,?,?,i,i
COc1ccc2c(CC(=O)OCC(=O)Nc3ccc(S(N)(=O)=O)cc3)coc2c1,i,i,i,i,i,i
COC(=O)CCC(=O)OC1(C)C(=O)C=C2C=C(c3ccsc3)OC=C2C1=O (centres undefined),20µM,32µM,14µM,-98,nt,5µM
CCOC(=O)/C=C(\C)Sc1cc(=O)oc2ccccc12,i,i,i,i,i,i
O=C(O)c1cn(-c2ccccc2)nc1C(=O)O,i,i,i,-52.4,i,i
Cc1ccc2sc(N3CCN(CCNC(=O)c4ccco4)CC3)nc2c1C,i,i,i,i,nt,?
O=C(Nc1cc(-c2ccccc2)sc1C(=O)O)c1cccc(F)c1,i,?,?,i,71µM,?
SMILES,POLK inh,FEN1 inhibitor,POLI inh,PI5P4Ka inh,Pol beta inh,Pol eta inh
COc1ccc(NS(=O)(=O)c2c(C)cc(C)cc2C)cn1,i,i,i,i,i,i
CCCCC12CN3CC(C)(CN(C1)C3c1c[nH]c3ccccc13)C2=O (centres undefined),i,i,i,nt,i,?
O=C(CSc1nc2ccccc2n1Cc1c(F)cccc1Cl)N1CCN(c2ccc(F)cc2)CC1,i,i,i,nt,i,i
CC1=NN(c2ccccc2)C(=O)C1N=Nc1ccccc1 (centres undefined),i,i,i,i,i,i
C=CCOC(=O)c1[nH]c2c(c1C)C(=O)CC(c1ccco1)C2 (centres undefined),?,i,?,-61,13µM,25µM
Cc1cccc(NC(=O)CN(C)C(C)C(=O)Nc2ccc(S(=O)(=O)N3CCCC3)cc2)c1C (centres undefined),i,i,i,i,nt,i
O=C(c1cccs1)N1CCCc2cc(NS(=O)(=O)c3cc(F)ccc3F)ccc21,i,i,?,nt,i,i
Cc1cccc(S(=O)(=O)c2c(N)n(Cc3ccco3)c3nc4ccccc4nc23)c1,i,i,?,?,i,?
S=C1SCN(Cc2ccccc2)CN1Cc1ccco1,nt,nt,nt,-75,nt,?
O=S(=O)(Nc1cc(Sc2ncn[nH]2)c(O)c2ccccc12)c1ccccc1,i,20µM,1.1µM,-90,?,22µM
CCOC(=O)C1=C(O)/C(=C\c2ccc(CNS(=O)(=O)c3ccc(Br)cc3)o2)N=C1C,50.1µM,?,15.8µM,-57.8,i,22.4µM
CCC(Sc1nnc2c3ccccc3n(CC)c2n1)C(=O)Nc1ccc(NC(C)=O)cc1 (centres undefined),i,i,i,nt,i,i
COC(=O)C1=C(O)/C(=C\c2ccc(CNS(=O)(=O)c3ccccc3)o2)N=C1C,28.2µM,i,?,i,i,?
CSc1cccc(NC(=O)CN(Cc2ccc(Cl)cc2)S(C)(=O)=O)c1,i,i,89µM,nt,i,i
Cc1cc(NC(=O)C2C3C=CC(C3)C2C(=O)O)no1 (centres undefined),i,i,i,nt,?,i
Cc1ccc(-n2c(=O)c3c(c4cc(C)ccc4n3C)n(CC(=O)NCc3ccccc3)c2=O)cc1,i,i,i,nt,i,i
Cc1cc([N+](C)(C)C)cc(C)c1/C=C/c1ccnc2ccccc12,?,22µM,?,nt,nt,nt
CC1C(=O)Nc2ccc(S(=O)(=O)N3CCN(c4cccc(C(F)(F)F)c4)CC3)cc2NC1=O (centres undefined),i,i,35µM,i,?,i
O=C(NCc1cccs1)C(=O)NCC1OCCCN1S(=O)(=O)c1cc(F)ccc1F (centres undefined),i,i,i,i,i,i
Cc1cccc(C)c1NC(=O)c1csc(COCCO)n1,nt,nt,nt,i,nt,nt
O=C(O)/C(=C\c1ccc(C(F)(F)F)cc1)c1ccc(S(=O)(=O)N2CCCC2)s1,i,i,i,i,nt,i
COc1ccccc1-n1c(SCc2cc(=O)oc3cc(O)ccc23)nc2ccccc2c1=O,i,i,?,?,?,32µM
Cc1ccc(-n2nc3c(N4CCC(C(=O)NCc5ccc(C)o5)CC4)nnc(C)c3c2C)cc1,i,?,?,i,0.4µM,i
Cc1ccc(Cn2c(SCC(=O)NCc3ccc(Cl)cc3)nc3ccsc3c2=O)cc1,i,i,i,nt,i,i

# Source: PubChem (National Center for Advancing Translational Sciences (NCATS))
